A short description of assay [1]: P-glycoprotein substrates identified in KB-8-5-11 adenocarcinoma cell line, qHTS therapeutic library screen (AID 1346987). Note: series mostly up to about 44 µM. The essentials:
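KB-8-5-11: colchicine-selected sub-line of KB-3-1 over-expressing P-gp; assay medium lacked colchicine. 72 h drug exposure at 37 degree C, CellTiter-Glo.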
Background: Quantitative high-throughput screening tests each substance at several concentrations.

Assay [2] deals with Glutathione peroxidase 1 (Homo sapiens) (UniProt P07203). Put plainly: Primary qHTS Assay for Inhibitors of Recombinant Selenoprotein Glutathione Peroxidase 1 (GPX1) (AID 1845191). The essentials:
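10 nM GPX1 + cpd, 30 min RT; start w/ 1 mM GSH, 0.5 mM cumene hydroperoxide, 0.5 mM NADPH, 100 nM GR, 0.01% BSA; buffer 50 mM Tris-HCl pH 7.5, 2 mM EDTA, 150 mM NaCl; Fl 340/450, 0 & 15 min.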

SMILES strings stand for the structures. Records with an inconclusive call do not appear. Entries that show only a call come without a potency. Active and inactive are the calls of the source. Calls come from the whole dose curve; as a rule, active = well fitted inhibition curve with a large enough effect; inconclusive = small, poorly fitted or top-dose-only effect; inactive = flat fitted curve, though single readings scatter.
Note: nearly all actives have a fitted effect of over 65% in size.

Chain of Glutathione peroxidase 1 (Homo sapiens) (P07203 whole entry, looked up): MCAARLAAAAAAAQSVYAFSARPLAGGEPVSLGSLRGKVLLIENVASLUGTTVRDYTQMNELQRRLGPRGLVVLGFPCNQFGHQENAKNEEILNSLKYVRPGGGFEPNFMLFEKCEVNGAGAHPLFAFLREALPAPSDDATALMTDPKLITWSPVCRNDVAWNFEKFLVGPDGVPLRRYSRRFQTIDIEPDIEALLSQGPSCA

On to `CCCCCCCCCCC(O)C1C=CC2C(=O)N(c3ccccc3)C(=O)C2N1Nc1ccc([N+](=O)[O-])cc1` (configuration not stated), for which the Potency result in assay [1] and in assay [2] was “inactive” each time.

For the origin of these results see PubChem BioAssay (NCATS).
